Test results: PubChem BioAssay (NCI)
The panel holds about 79,000 compounds, 15% with a hit somewhere; the sample as a whole holds those more often. No stated cut-off is given here; in the data, active means growth inhibition above about 70%; inactive means the rest.

Tests used:
[1] = NCI Yeast Anticancer Drug Screen. Data for the rad50 strain (AID 155);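 further: 0% = growth of vehicle-only cultures of the same strain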; details: S. cerevisiae rad50 strain growth inhibition; at 50.0 µM; stronger effect = higher value
Procedure, shortened: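 Relative growth inhibition (compound vs vehicle) was measured in yeast with a defined repair-gene alteration.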

[2] = NCI Yeast Anticancer Drug Screen. Data for the mec2-1 strain (AID 157); details: S. cerevisiae mec2-1 strain, at 50.0 µM, stronger effect = higher value
Procedure, shortened: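 Vehicle-treated cultures served as reference for growth inhibition of compound-exposed mec2-1 yeast.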

[3] = NCI Yeast Anticancer Drug Screen. Data for the sgs1 mgt1 strain (AID 161);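 further: 0% = growth of cultures given vehicle only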; details: S. cerevisiae sgs1 mgt1 strain, at 50.0 µM, stronger effect = higher value
Procedure, shortened: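 Read-out: growth inhibition vs vehicle controls. Cells: mutant yeast strain deficient in DNA damage repair.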

[4] = NCI Yeast Anticancer Drug Screen. Data for the cln2 rad14 strain (AID 165);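 further: 0% = growth equal to vehicle treated cultures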; details: S. cerevisiae cln2 rad14 strain, at 50.0 µM, stronger effect = higher value
Procedure, shortened: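 Each compound was tested on cln2 rad14 yeast. Inhibition of growth was calculated against vehicle-exposed controls.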

[5] = NCI Yeast Anticancer Drug Screen. Data for the bub3 strain (AID 167); details: S. cerevisiae bub3 mutant strain, at 50.0 µM, stronger effect = higher value
Procedure, shortened: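 Screening used yeast with an engineered genetic alteration affecting cell cycle control. Compound-exposed cultures were compared with vehicle cultures, and reduced growth was taken as inhibition.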

[6] = NCI Yeast Anticancer Drug Screen. Data for the mlh1 rad18 strain (AID 175); details: S. cerevisiae mlh1 rad18 strain growth inhibition; at 50.0 µM; stronger effect = higher value
Procedure, shortened: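 Vehicle-treated cultures served as the reference for growth inhibition in a yeast strain carrying DNA damage repair alterations exposed to each compound.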

Measured: growth inhibition

CCCCCCCC/C=C/CCCCCCCC(=O)N(C)CC(=O)O
inactive: [1] -18.6% | [2] -17% | [3] 10.8% | [4] -29.1% | [5] 22.5% | [6] -8.05%

N#Cc1ccc(CCc2ccc(Cl)cc2)cc1
inactive: [1] -6.85% | [2] -17.2% | [3] -6.9% | [4] -41.1% | [5] 1.3% | [6] -9.8%

O=C(CNc1ccc(Cl)cc1Cl)NC1C=Cc2ccc(S(=O)(=O)Nc3ccc(Cl)cc3Cl)cc2C1=O (stereo not drawn)
inactive: [1] 34.5% | [2] 20.4% | [3] 44% | [4] 14.2% | [5] 29.1% | [6] 33.1%

Cc1cc(S(=O)(=O)Nc2n[nH]c(Nc3ccccc3)n2)c(SCC(=O)O)cc1Cl
inactive: [1] 11.3% | [2] 52.8% | [3] 51.2% | [4] -0.25% | [5] -4.2% | [6] 23.1%

CC(C)N1CCN(c2ccncc2S(=O)(=O)N2CCCCC2)CC1
inactive: [1] -14.1% | [2] -23.2% | [3] -12.3% | [4] -5.5% | [5] -21.9% | [6] -30.4%

O=C1c2ccccc2-c2ccc([N+](=O)[O-])cc21
inactive: [1] 35.6% | [2] 5.8% | [3] -0.3% | [4] 8.65% | [5] -1.3% | [6] -2.85%

C#CCN(C)C(C)=O
inactive: [1] 25.3% | [2] -3.3% | [3] 5.1% | [4] 10.8% | [5] 6.45% | [6] 13.6%

O=C(O)C(=O)C(=O)O
inactive: [1] -23% | [2] -41.8% | [3] -9.65% | [4] -10.1% | [5] -1.45% | [6] -5.45%

CN(C)C(=S)c1cccc2ccccc12
inactive: [1] 5.1% | [2] -10.5% | [3] -1.95% | [4] -31.4% | [5] -27.2% | [6] -8.45%

O=C(NCC1(c2ccc3c(c2)OCO3)OCCO1)c1ccccc1[N+](=O)[O-]
inactive: [1] 20% | [2] -4.1% | [3] -2.1% | [4] -42.6% | [5] -5.75% | [6] 2.6%

O=C1CC(C(F)(F)F)(C(F)(F)F)O1
inactive: [1] 11.3% | [2] 19.4% | [3] -8.75% | [4] -58.2% | [5] 13.6% | [6] -19%

O=C1Cc2nc(CO)c(CO)c(CO)c2CO1
inactive: [1] -43% | [2] -34.6% | [3] -72.7% | [4] -2.85% | [5] -37% | [6] -47%

COc1cccc(-c2nc(SCC(N)=O)[nH]c(=O)c2C#N)c1
inactive: [1] 6.25% | [2] 1.8% | [3] 13.5% | [4] 12% | [5] 17.5% | [6] 14.2%

COc1cc2c(cc1OC)[C@H]1Cc3cc(OC)c(OC)cc3[C@@H](C2)N1C(C)=O
inactive: [1] -2.1% | [2] -11.2% | [3] -16.6% | [4] 22.6% | [5] 20.9% | [6] -3.6%

CN(C(=O)C12C3C4C5C3C1(C(=O)O)C5C42)C(C)(C)C (stereo not drawn)
inactive: [1] 35.4% | [2] 12.2% | [3] 0.85% | [4] 18.8% | [5] 28.1% | [6] 25.9%

N#Cc1c(-c2ccc(Cl)cc2)cn2c1[nH]c(=O)c1cc(Br)ccc12
inactive: [1] 6.45% | [2] 0.95% | [3] -18.4% | [4] -12.6% | [5] -3.4% | [6] 14.4%

COc1ccccc1/C=C/c1nc2ccccc2o1
inactive: [1] 47.6% | [2] 19.7% | [3] 56.1% | [4] 13.6% | [5] 59.8% | [6] 53%

OC1CCCSc2ccccc21 (stereo not drawn)
inactive: [1] 19.6% | [2] 1% | [3] -4.8% | [4] 8% | [5] 2.8% | [6] -1.45%

CC1(C)CC(Nc2ccc(Nc3ccccc3)cc2)CC(C)(C)N1
inactive: [1] -4.35% | [2] -6.3% | [3] -11.3% | [4] -9.8% | [5] -2.1% | [6] -19.8%

CC1C2CC(C(C3C(=O)C4CC3C(C)(C)C4C)C2=O)C1(C)C (stereo not drawn)
inactive: [1] -13.1% | [2] -26.1% | [3] -43.2% | [4] -1% | [5] -27.4% | [6] -32.1%

COC(=O)C1(CC(=O)c2cc(Cl)ccc2Cl)NC(=S)NC(=O)C1C#N (stereo not drawn)
inactive: [1] 19.9% | [2] -9.1% | [3] -8.15% | [4] 30.5% | [5] -6.75% | [6] 2.1%

O=C(Nc1ccc([N+](=O)[O-])cc1)c1cc(N2CCOCC2)ccn1
inactive: [1] 38% | [2] 16.6% | [3] 21.6% | [4] 15.6% | [5] 2.15% | [6] 25.6%

C=C(C)C1CC(=O)C2(C)C(C1)OC(=O)C2C(=O)OCC (stereo not drawn)
inactive: [1] 11.6% | [2] -0.65% | [3] -8.3% | [4] 8.95% | [5] 0.1% | [6] -6.65%

CN(C)CCSSCCN(C)C
inactive: [1] -7.55% | [2] -5.65% | [3] -13.6% | [4] -14.1% | [5] -2.55% | [6] -3.55%

Clc1cc2nn(C3CCCCO3)nc2cc1Cl (stereo not drawn)
inactive: [1] 0.65% | [2] -12.8% | [3] -18.4% | [4] -15.9% | [5] 16.9% | [6] -44.8%

Nc1nc(N)c(N=Nc2ccc([N+](=O)[O-])cc2)c(=O)[nH]1
inactive: [1] -0.9% | [2] -16.9% | [3] -12% | [4] 9% | [5] 0.7% | [6] -3.9%

CC1=NCC(C)S1 (stereo not drawn)
inactive: [1] -3.3% | [2] -9.95% | [3] 7% | [4] -6.05% | [5] -9.3% | [6] -5.75%

CCOC(=O)N1c2ccccc2SC1C#N (stereo not drawn)
inactive: [1] 63.1% | [2] 40.1% | [3] 37.4% | [4] 1.85% | [5] 25.1% | [6] 27.4%

O=C(O)c1cc(-c2ccccc2Cl)nc2cc3ccccc3cc12
inactive: [1] -14.4% | [2] -19.7% | [3] 4.45% | [4] 14.1% | [5] -6.05% | [6] 0.8%

CN(C)CCCNc1ccc2ncn3c4ccc(O)cc4c(=O)c1c23
inactive: [1] -4.45% | [2] -3.9% | [3] -14.3% | [4] -15.3% | [5] 0.5% | [6] 7.9%

CC(C)(C)C(=O)N/N=C\c1ccc([N+](=O)[O-])s1
inactive: [1] 13.1% | [2] -7.3% | [3] 20.4% | [4] 38.7% | [5] 13.1% | [6] 40.5%

NNC(=O)CNC(=O)c1ccccc1
inactive: [1] 11.5% | [2] -14.6% | [3] -10.9% | [4] 1.85% | [5] 0% | [6] -15%

CC1(C)CN(Cc2ccccc2)C(C)(C)CN1
inactive: [1] -5.85% | [2] -6.65% | [3] -6.4% | [4] -54.6% | [5] -10.5% | [6] -4.65%

COc1cc(C2CC(C)=C(C)CC2C(=O)O)cc(OC)c1OC (stereo not drawn)
inactive: [1] 1.55% | [2] 22.4% | [3] 7.25% | [4] 30.1% | [5] 10.4% | [6] 19.8%

C[C@H]1C(=O)OCN1S(=O)(=O)C(C)(C)C
inactive: [1] -0.05% | [2] 25% | [3] 16.1% | [4] -1.8% | [5] 16.1% | [6] -2.95%

COc1ccc(C2OC3=Nc4cc(C)c(C)cc4NC3C2=O)cc1OC (stereo not drawn)
inactive: [1] 15.7% | [2] -6.75% | [3] -6.15% | [4] -1.9% | [5] -23.4% | [6] 1.9%

Cc1ccc(NC(=O)CCCC(=O)CC(=O)c2ccc(Br)cc2)cc1
inactive: [1] -0.4% | [2] -14.9% | [3] -40.4% | [4] -26.2% | [5] -12.2% | [6] -24.6%

Nn1c(C23CC4CC(CC(C4)C2)C3)n[nH]c1=S
inactive: [1] 4.35% | [2] 5.65% | [3] 36.1% | [4] -6.85% | [5] 16.6% | [6] 28.1%
